Rows were chosen to be rich in hits. Some 12% of all compounds tested hit in one or more screens of this group.
BAZ2B block = qHTS Assay for Inhibitors of BAZ2B. Bromodomain adjacent to zinc finger domain protein 2B (Homo sapiens), Q9UIF8. AlphaScreen BAZ2B-H3K14Ac peptide displacement. Potency, µM (highest dose often 114 µM), without a hit: at the highest dose activity change, negative = inhibition, hits mostly inhibitors. 360,000 tested, 4.4% active. AID 504333, 2011; also: % is scaled to controls: 0 for no effect and ±100 for the full control effect; nearly all actives have a fitted effect of over 60% in size
Target sequence (Q9UIF8 whole entry, looked up, the tested form may be a part): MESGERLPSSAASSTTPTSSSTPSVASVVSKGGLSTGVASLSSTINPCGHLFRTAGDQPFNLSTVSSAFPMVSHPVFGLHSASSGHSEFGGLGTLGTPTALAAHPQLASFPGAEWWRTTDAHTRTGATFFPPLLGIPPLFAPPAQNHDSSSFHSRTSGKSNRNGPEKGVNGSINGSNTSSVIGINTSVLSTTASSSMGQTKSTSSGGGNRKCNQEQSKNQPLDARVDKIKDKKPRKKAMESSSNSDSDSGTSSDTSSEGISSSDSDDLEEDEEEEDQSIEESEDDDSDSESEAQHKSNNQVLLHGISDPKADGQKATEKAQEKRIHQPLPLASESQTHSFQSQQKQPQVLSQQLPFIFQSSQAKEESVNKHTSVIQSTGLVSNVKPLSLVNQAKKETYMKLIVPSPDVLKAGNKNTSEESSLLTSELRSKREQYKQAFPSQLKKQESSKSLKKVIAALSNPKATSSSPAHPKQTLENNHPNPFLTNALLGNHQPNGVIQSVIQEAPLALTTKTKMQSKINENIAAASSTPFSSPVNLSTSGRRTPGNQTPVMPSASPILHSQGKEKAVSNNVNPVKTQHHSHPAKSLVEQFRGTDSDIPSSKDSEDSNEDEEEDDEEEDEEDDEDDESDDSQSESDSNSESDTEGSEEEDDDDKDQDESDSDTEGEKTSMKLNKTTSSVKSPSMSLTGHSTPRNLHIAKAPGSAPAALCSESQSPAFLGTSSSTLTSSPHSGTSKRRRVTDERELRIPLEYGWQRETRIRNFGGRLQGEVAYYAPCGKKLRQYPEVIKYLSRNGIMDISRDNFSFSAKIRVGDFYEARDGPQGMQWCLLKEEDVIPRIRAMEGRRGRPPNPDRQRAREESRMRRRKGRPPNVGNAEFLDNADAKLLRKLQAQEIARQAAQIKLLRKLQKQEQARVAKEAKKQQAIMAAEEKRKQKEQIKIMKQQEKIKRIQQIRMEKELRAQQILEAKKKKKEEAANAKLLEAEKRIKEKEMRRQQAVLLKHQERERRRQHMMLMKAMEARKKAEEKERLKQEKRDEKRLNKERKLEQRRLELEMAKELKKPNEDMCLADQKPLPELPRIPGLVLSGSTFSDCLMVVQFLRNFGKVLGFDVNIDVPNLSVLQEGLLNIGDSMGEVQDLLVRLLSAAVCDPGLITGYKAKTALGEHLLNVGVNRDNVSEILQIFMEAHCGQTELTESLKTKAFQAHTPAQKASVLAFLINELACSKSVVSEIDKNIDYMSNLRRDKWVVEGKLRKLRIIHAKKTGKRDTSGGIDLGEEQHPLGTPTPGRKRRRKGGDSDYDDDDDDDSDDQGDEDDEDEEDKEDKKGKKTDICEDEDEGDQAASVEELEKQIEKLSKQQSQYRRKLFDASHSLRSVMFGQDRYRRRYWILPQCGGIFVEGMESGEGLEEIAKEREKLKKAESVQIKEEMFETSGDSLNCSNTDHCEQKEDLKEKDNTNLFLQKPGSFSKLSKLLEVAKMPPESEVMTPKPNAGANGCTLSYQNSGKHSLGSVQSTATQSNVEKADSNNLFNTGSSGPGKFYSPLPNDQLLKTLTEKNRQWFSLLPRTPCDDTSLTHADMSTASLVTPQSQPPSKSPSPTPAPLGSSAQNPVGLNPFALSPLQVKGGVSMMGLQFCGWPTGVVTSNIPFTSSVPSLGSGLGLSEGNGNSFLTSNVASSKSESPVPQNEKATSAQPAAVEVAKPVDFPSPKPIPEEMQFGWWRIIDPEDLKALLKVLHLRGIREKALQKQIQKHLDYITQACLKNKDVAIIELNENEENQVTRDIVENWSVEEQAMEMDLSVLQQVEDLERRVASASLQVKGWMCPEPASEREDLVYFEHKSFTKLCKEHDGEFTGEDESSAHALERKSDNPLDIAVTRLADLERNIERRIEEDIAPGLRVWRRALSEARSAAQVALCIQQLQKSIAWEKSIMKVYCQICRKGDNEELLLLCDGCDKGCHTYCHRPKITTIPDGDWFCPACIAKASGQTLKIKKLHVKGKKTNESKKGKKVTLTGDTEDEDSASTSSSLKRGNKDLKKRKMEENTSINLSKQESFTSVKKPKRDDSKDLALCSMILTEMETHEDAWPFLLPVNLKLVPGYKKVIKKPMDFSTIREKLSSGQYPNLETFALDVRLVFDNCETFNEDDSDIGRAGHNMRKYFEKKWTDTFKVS
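AlphaScreen displacement: compounds (up to 110uM) incubated 30 min at room temperature with a preformed 50 nM BAZ2B/50 nM biotinylated H3K14Ac peptide complex in PBS pH 7.4 with Tween-20. Donor and acceptor beads at 10 ug/mL final added, 20 min light-protected before reading.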
G9a inh = qHTS Assay for Inhibitors of Histone Lysine Methyltransferase G9a; Histone-lysine N-methyltransferase EHMT2 (Homo sapiens), Q96KQ7; G9a H3K9 monomethylation, AlphaScreen, 2 h; Potency, µM (highest dose often 102 µM), without a hit: at the top dose activity, negative = inhibition, hits mostly inhibitors; 350,000 tested, 8.8% active; AID 504332, 2011; also: % is scaled to controls: 0 for no effect and ±100 for the full control effect; nearly all actives have a fitted effect of over 75% in size
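Step 1: enzyme (final 20 nM) with compound, 15 min RT. Step 2: substrate peptide 500 nM and SAM 20 uM, 2 h RT. Step 3: anti-H3K9me1 antibody and AlphaScreen beads, 10 min, then plate read.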
Sfp PPTase inh = qHTS Assay for Inhibitors of Bacillus subtilis Sfp phosphopantetheinyl transferase (PPTase); 310,000 tested, 3.5% active; Biochemical Sfp PPTase activity, qHTS; Potency, µM, for the others: largest response in the series, negative = inhibition, hits mostly inhibitors; AID 1490, 2009;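 also: the enzyme is Sfp with the accession as filed and its product quenches rhodamine fluorescence; 0% = enzyme reaction without inhibitor and -100% = no enzyme wells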
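Compounds were incubated with enzyme (final 15 nM) for 15 min at room temperature before substrate addition started the reaction. Fluorescence at 525 nm excitation, 598 nm emission was recorded immediately and after 30 minutes.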
JMJD2A Tudor inh = qHTS Assay for Inhibitors of JMJD2A-Tudor Domain; Lysine-specific demethylase 4A (Homo sapiens), O75164; AlphaScreen JMJD2A-Tudor / H3K4me3 peptide binding; Potency, µM (doses to about 114 µM), for the others: at the highest dose activity change, negative = inhibition, most hits filed as inhibitors; 390,000 tested, 4.4% active; AID 504339, 2011; also: % is scaled to controls: 0 for no effect and ±100 for the full control effect; nearly all actives have a fitted effect of over 50% in size
PLK1 PBD inh = qHTS for Inhibitors of PLK1-PDB (polo-like kinase 1 - polo-box domain): Primary Screen | Serine/threonine-protein kinase PLK1 (Homo sapiens), P53350 | Plk1 PBD binding of FITC phosphopeptide, fluorescence polarization | Potency, µM, without a hit: max response, negative = inhibition, usual class: inhibitors | 360,000 tested, 2.8% active | AID 720504, 2013; also: series mostly up to about 57 µM; % is scaled to controls: 0 for no effect and ±100 for the full control effect; nearly all actives have a fitted effect of over 65% in size
HP1b chromo inh = HTS for Inhibitors of HP1-beta Chromodomain Interactions with Methylated Histone Tails; Chromobox protein homolog 1 (Homo sapiens), P83916; AlphaScreen HP1-beta / biotin-H3K9me3 peptide binding; Potency, µM (doses to about 114 µM), without a hit: at the highest dose activity change, negative = inhibition, most hits filed as inhibitors; 390,000 tested, 0.56% active; AID 540317, 2011; also: nearly all actives have a fitted effect of over 70% in size
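Compound inhibition of the preformed complex between 50 nM HP1-beta and 50 nM biotinylated H3K9me3 peptide was read by AlphaScreen. Buffer was PBS pH 7.4 with 0.01% Tween-20. Incubations ran 30 min at room temperature, with 10 ug/mL donor/acceptor beads.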
* hit, by the source's call; [ ] = remark or other dose. Calls follow the shape of the dose curve; as a rule, active = well fitted curve in the direction sought with a large enough effect; inconclusive = small, poorly fitted or top-dose-only effect, or another doubt; inactive = no such curve, though single readings can be large; an effect the other way counts as inactive or inconclusive. Potency is read from the fitted curve at half-maximal effect.

How did CN1CCc2c(sc3c2C(=O)NC(c2ccccc2)N3)C1 (centres undefined) do in these assays?
BAZ2B block: -1%; G9a inh: 40µM*; Sfp PPTase inh: 56µM*; JMJD2A Tudor inh: -22%; PLK1 PBD inh: -16%; HP1b chromo inh: 0%

How did CC(=O)OCc1cnc(C)c2oc(=O)c(C(=O)Nc3ccc(F)cc3C)cc12 do in these assays?
BAZ2B block: -13%; G9a inh: 8%[59 µM]; JMJD2A Tudor inh: -20%; HP1b chromo inh: 9%

Results for CC(=O)C1=C(C)N(Cc2ccccc2)C(=O)N[C@@H]1c1cccc(C(F)(F)F)c1 ?
BAZ2B block: -19%; G9a inh: 50µM*; Sfp PPTase inh: -8%; JMJD2A Tudor inh: -29%; PLK1 PBD inh: -16%; HP1b chromo inh: 18%

How did COC(=O)COc1ccc2c(=O)c(Oc3ccccc3)c(C)oc2c1 do in these assays?
BAZ2B block: -4%; G9a inh: inconclusive; Sfp PPTase inh: 9%; JMJD2A Tudor inh: -13%; PLK1 PBD inh: -7%; HP1b chromo inh: 19%

Results for COc1ccc(O)c(/C=N/NS(=O)(=O)c2ccc(C)cc2)c1 ?
BAZ2B block: -15%; G9a inh: -12%; Sfp PPTase inh: 7%; JMJD2A Tudor inh: -10%; PLK1 PBD inh: -12%; HP1b chromo inh: 4%

Results for COc1cccc(-c2csc(NC3OC(=O)c4c3ccc(OC)c4OC)n2)c1 (centres undefined) ?
BAZ2B block: 79µM*; Sfp PPTase inh: -10%; JMJD2A Tudor inh: -20%; PLK1 PBD inh: -14%; HP1b chromo inh: 3%

How did Clc1ccc(-c2ccc(CNCc3ccccn3)o2)cc1 do in these assays?
BAZ2B block: 20µM*; G9a inh: inconclusive; Sfp PPTase inh: -5%; JMJD2A Tudor inh: 79µM*; PLK1 PBD inh: -3%; HP1b chromo inh: -1%

How did O=C1C(=O)N(Cc2cccnc2)C(c2ccccn2)/C1=C(/O)c1ccc(F)cc1 (centres undefined) do in these assays?
BAZ2B block: inconclusive; G9a inh: inconclusive; Sfp PPTase inh: 89µM*; JMJD2A Tudor inh: inconclusive; PLK1 PBD inh: 6%; HP1b chromo inh: 3%

What do the screens show for `COc1nc(/C(N)=N/O)nc(N2CCCCC2)n1`?
BAZ2B block: inconclusive; G9a inh: inconclusive; Sfp PPTase inh: 79µM*; JMJD2A Tudor inh: inconclusive; PLK1 PBD inh: -13%; HP1b chromo inh: 66%

How did O=C(CSc1nnnn1-c1cccc2c1CCCC2)N1CCCC1 do in these assays?
BAZ2B block: -7%; G9a inh: -13%[59 µM]; Sfp PPTase inh: inconclusive; JMJD2A Tudor inh: -20%[11.4 µM]; PLK1 PBD inh: 4.7µM*; HP1b chromo inh: inconclusive

What do the screens show for `CCOc1ccccc1-c1nnc(SCC(=O)NC2(C#N)CCCC2)o1`?
BAZ2B block: 11%; G9a inh: 18%[2.33 µM]; JMJD2A Tudor inh: 3%; PLK1 PBD inh: -9%; HP1b chromo inh: 36%

Results for CC(=O)Nc1cccc(-c2nnc(-c3ccccc3)o2)c1 ?
BAZ2B block: 9%; G9a inh: 8%[12.7 µM]; Sfp PPTase inh: 11%; JMJD2A Tudor inh: -20%[57.1 µM]; PLK1 PBD inh: -9%; HP1b chromo inh: 26%

Results for CS(=O)(=O)N(CC(=O)NCc1ccccc1)Cc1ccc(Cl)cc1 ?
BAZ2B block: -4%; G9a inh: 13%; Sfp PPTase inh: 22%; JMJD2A Tudor inh: -6%; PLK1 PBD inh: -9%; HP1b chromo inh: 5%

How did O=C(c1cc(-c2ccc(Cl)cc2)on1)N(Cc1cccc(F)c1)Cc1ccco1 do in these assays?
BAZ2B block: 6%; G9a inh: 24%[59 µM]; JMJD2A Tudor inh: 6%; HP1b chromo inh: 66%

How did O=C(NCCc1ccc(Cl)cc1)c1cccnc1 do in these assays?
BAZ2B block: inconclusive; G9a inh: 56µM*; Sfp PPTase inh: -2%; JMJD2A Tudor inh: -20%; PLK1 PBD inh: -5%; HP1b chromo inh: 28%

Results for O=S(=O)(c1ccccc1)N1N=C(c2ccc(Cl)cc2)CC1c1ccco1 (centres undefined) ?
BAZ2B block: 0%; G9a inh: 45µM*; JMJD2A Tudor inh: -26%; PLK1 PBD inh: -1%; HP1b chromo inh: 16%

Results for O=c1[nH]c2ccccc2c(O)c1SCCO ?
BAZ2B block: 50µM*; Sfp PPTase inh: 79µM*; JMJD2A Tudor inh: 22µM*; PLK1 PBD inh: -6%; HP1b chromo inh: 7%

How did COc1ccc(NC(=O)CCl)cn1 do in these assays?
BAZ2B block: 79µM*; G9a inh: 28µM*; Sfp PPTase inh: inconclusive

Results for Cc1cc(C)c2nc(NC(=O)c3ccc(S(=O)(=O)N4CCCC4)cc3)sc2c1 ?
BAZ2B block: 0%; G9a inh: 12%[59 µM]; JMJD2A Tudor inh: -14%; HP1b chromo inh: 17%[57 µM]

Results for O=C(c1cc(C2CCCCN2C(=O)CCCc2ccccc2)on1)N1CCOCC1 (centres undefined) ?
PLK1 PBD inh: 2%

What do the screens show for `Cc1[nH]c2ccccc2c1N=Nc1c(C)n(C)n(-c2ccccc2)c1=O`?
BAZ2B block: inconclusive; G9a inh: 40µM*; Sfp PPTase inh: 1%; JMJD2A Tudor inh: -34%; PLK1 PBD inh: -7%; HP1b chromo inh: 11%

How did CCc1ccc(-c2nc3cc(NC(=O)c4cc5ccccc5cc4OC)ccc3o2)cc1 do in these assays?
BAZ2B block: -4%; G9a inh: -4%[59 µM]; JMJD2A Tudor inh: -23%; HP1b chromo inh: -1%

What do the screens show for `COc1ccc(CCN2C(=O)c3ccccc3C2(O)c2ncc[nH]2)cc1OC` (centres undefined)?
BAZ2B block: inconclusive; G9a inh: 22µM*; Sfp PPTase inh: inconclusive; JMJD2A Tudor inh: -6%[11.4 µM]; PLK1 PBD inh: inconclusive; HP1b chromo inh: -20%

Results for Oc1c(C=NCc2ccccc2)sc2ccccc12 ?
BAZ2B block: inconclusive; G9a inh: inconclusive; Sfp PPTase inh: 10%; JMJD2A Tudor inh: 89µM*; PLK1 PBD inh: -13%; HP1b chromo inh: inconclusive

Screening results from PubChem.
